This is part of a sample that, as a whole, favours compounds with a hit. Of some 79,000 tested, about 15% had one in any assay. Calls of active or inactive are those of the source. Rule as the data show it: active = growth inhibition above about 70%; inactive = the rest.
How the values were obtained:
[1] = NCI Yeast Anticancer Drug Screen. Data for the rad50 strain (AID 155);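 also: 0% = growth of vehicle-only cultures of the same strain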; conditions: S. cerevisiae rad50 strain growth inhibition, hits give high values
Outline: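 Growth of the mutant yeast was measured after compound exposure and referenced to vehicle-treated cultures.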

[2] = NCI Yeast Anticancer Drug Screen. Data for the mec2-1 strain (AID 157); conditions: S. cerevisiae mec2-1 strain, hits give high values
Outline: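 Cells of the genetically defined mec2-1 yeast strain are incubated with test compound. Inhibition of growth is calculated against vehicle-treated controls.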

[3] = NCI Yeast Anticancer Drug Screen. Data for the sgs1 mgt1 strain (AID 161);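 also: 0% = growth of cultures given vehicle only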; conditions: S. cerevisiae sgs1 mgt1 strain, hits give high values
Outline: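 Read-out: growth inhibition vs vehicle controls. Cells: mutant yeast strain deficient in DNA damage repair.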

[4] = NCI Yeast Anticancer Drug Screen. Data for the cln2 rad14 strain (AID 165);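 also: 0% = growth equal to vehicle treated cultures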; conditions: S. cerevisiae cln2 rad14 strain, hits give high values
Outline: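 The screen exposed genetically defined yeast (cln2 rad14) to test compounds and scored growth inhibition relative to vehicle-treated controls.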

[5] = NCI Yeast Anticancer Drug Screen. Data for the bub3 strain (AID 167); conditions: S. cerevisiae bub3 mutant strain, hits give high values
Outline: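 Whole-cell yeast assay. The mutant strain was incubated with compounds, and growth inhibition was determined by comparison with vehicle-treated cells.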

[6] = NCI Yeast Anticancer Drug Screen. Data for the mlh1 rad18 strain (AID 175); conditions: S. cerevisiae mlh1 rad18 strain growth inhibition, hits give high values
Outline: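 Compound-treated yeast growth, normalised to vehicle controls. Strain bears defined DNA repair mutations.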

[7] = at 5.0 µM (retest, dose inferred, filed as 0.5)
[8] = at 50.0 µM (retest, dose inferred, filed as 5.0)

Measured: growth inhibition

CC1OC(OC2CC(O)(C(=O)CO)Cc3c(O)c4c(c(O)c32)C(=O)c2ccccc2C4=O)CC(N)C1O (stereo not drawn)
active: [1]; [7] 87% | [1]; [8] 96% | [1]; at 50.0 µM 87.8% | [2]; [8] 95% | [2]; at 50.0 µM 91.1% | [3]; [7] 86% | [3]; [8] 97% | [3]; at 50.0 µM 89.5% | [4]; [8] 95% | [4]; at 50.0 µM 87.3% | [5]; [8] 96% | [5]; at 50.0 µM 89.1% | [6]; [7] 77% | [6]; [8] 94%
inactive: [2]; [7] 62% | [4]; [7] 57% | [5]; [7] 56%

CS(=O)(=O)OCCN(CCOS(C)(=O)=O)c1ccc(C=Nc2ccc(-c3csc(Cc4ccccc4)n3)cc2)c(Cl)c1
active: [1]; [8] 95% | [1]; at 50.0 µM 71.2% | [2]; [8] 93% | [2]; at 50.0 µM 76.6% | [3]; [8] 83% | [3]; at 50.0 µM 71% | [4]; [8] 85% | [4]; at 50.0 µM 77% | [5]; [8] 78% | [5]; at 50.0 µM 76% | [6]; [8] 94%
inactive: [1]; [7] 16% | [2]; [7] 7% | [3]; [7] -22% | [4]; [7] 7% | [5]; [7] -35% | [6]; [7] 15%

O=c1c(Cl)c(Cl)cnn1CCCl
inactive: [1]; [7] 40% | [2]; [7] 9% | [2]; [8] 48% | [2]; at 50.0 µM 17.6% | [3]; [7] -1% | [3]; [8] 47% | [3]; at 50.0 µM -15.6% | [4]; [7] 6% | [4]; [8] 32% | [4]; at 50.0 µM 7.15% | [5]; [7] -6% | [5]; [8] 69% | [5]; at 50.0 µM -10.5% | [6]; [7] 15%
active: [1]; [8] 92% | [1]; at 50.0 µM 74.9% | [6]; [8] 71%

Cc1n(Cc2ccccc2)c2c([n+]1C)C(=O)c1ccccc1C2=O
active: [1]; [8] 97% | [1]; at 50.0 µM 86.2% | [2]; [8] 98% | [2]; at 50.0 µM 91.8% | [3]; [8] 98% | [3]; at 50.0 µM 91.2% | [4]; [8] 92% | [4]; at 50.0 µM 89.2% | [5]; [7] 72% | [5]; [8] 98% | [5]; at 50.0 µM 89.2% | [6]; [7] 78% | [6]; [8] 97%
inactive: [1]; [7] 44% | [2]; [7] 50% | [3]; [7] 55% | [4]; [7] 34%

Cc1cc(NCCCCCCCNc2cc(C)nc3cc([N+](=O)[O-])ccc23)c2ccc([N+](=O)[O-])cc2n1
inactive: [1]; [7] 1% | [1]; at 50.0 µM 68.5% | [2]; [7] 15% | [3]; [7] 5% | [4]; [7] 14% | [4]; at 50.0 µM 57.8% | [5]; [7] 1% | [6]; [7] 5%
active: [1]; [8] 87% | [2]; [8] 83% | [2]; at 50.0 µM 77% | [3]; [8] 90% | [3]; at 50.0 µM 72.2% | [4]; [8] 70% | [5]; [8] 83% | [5]; at 50.0 µM 73.1% | [6]; [8] 88%

C=C1CC2(CC(c3ccccc3C)OC(c3ccccc3C)C2)OC1=O (stereo not drawn)
inactive: [1]; [7] 54% | [2]; [7] 53%
active: [1]; [8] 85% | [1]; at 50.0 µM 77.7% | [2]; [8] 94% | [2]; at 50.0 µM 83.7% | [3]; [7] 76% | [3]; [8] 83% | [3]; at 50.0 µM 84.1% | [4]; [7] 83% | [4]; [8] 91% | [4]; at 50.0 µM 84% | [5]; [7] 74% | [5]; [8] 87% | [5]; at 50.0 µM 78.4% | [6]; [7] 80% | [6]; [8] 90%

CC1CC[P+](c2ccccc2)(c2ccccc2)c2c1ccc1ccccc21 (stereo not drawn)
active: [1]; [7] 76% | [1]; [8] 98% | [1]; at 50.0 µM 84.9% | [2]; [8] 98% | [2]; at 50.0 µM 90.2% | [3]; [7] 81% | [3]; [8] 98% | [3]; at 50.0 µM 91.2% | [4]; [8] 97% | [4]; at 50.0 µM 88.8% | [5]; [8] 99% | [5]; at 50.0 µM 88.6% | [6]; [8] 97%
inactive: [2]; [7] 54% | [4]; [7] 30% | [5]; [7] 67% | [6]; [7] 64%

COc1cc(OC)c(OC)cc1/C=C\c1ccnc2ccccc12
inactive: [1]; [7] 19% | [1]; at 50.0 µM 33.8% | [2]; [7] 13% | [2]; [8] 65% | [2]; at 50.0 µM 37% | [3]; [7] 10% | [4]; [7] 18% | [4]; [8] 57% | [4]; at 50.0 µM 41.5% | [5]; [7] 6% | [5]; at 50.0 µM 62.8% | [6]; [7] 13%
active: [1]; [8] 73% | [3]; [8] 88% | [3]; at 50.0 µM 88.4% | [5]; [8] 79% | [6]; [8] 83%

C/C(=N\NC(=S)N1CCN(c2ccccn2)CC1)c1nccs1
inactive: [1]; [7] 23% | [2]; [7] 43% | [3]; [7] 43% | [4]; [7] 52% | [6]; [7] 38%
active: [1]; [8] 98% | [1]; at 50.0 µM 86.5% | [2]; [8] 99% | [2]; at 50.0 µM 91.6% | [3]; [8] 99% | [3]; at 50.0 µM 90.8% | [4]; [8] 98% | [4]; at 50.0 µM 89.5% | [5]; [7] 73% | [5]; [8] 99% | [5]; at 50.0 µM 87.3% | [6]; [8] 99%

— PubChem BioAssay (NCI)
